Where “and” joins values, the source holds several entries; their conditions need not be identical. Equal entries are not always repeated. Structures can show the parent of a compound that is named as a salt.

The subject of the test is Neuro-2a. Description: neurite formation score, plate-normalized to DMSO control mean 5.04 (score (0-8 scale)); higher = more or longer neurites. Particulars: 0.1 µM. The protocol:
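Neuro-2a mouse neuroblastoma cells in PLL-coated 96-well plates were pre-treated for 1 h in DMEM(+) with each kinase inhibitor at 0.1 µM, then switched to serum-free DMEM(-) with inhibitor to induce neurite outgrowth and fixed about 2-3 h later. Three blinded observers scored neurite formation from 0 (no neurites) to 8 (long neurites on almost all cells).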
`Cc1nc(NC(=O)N2CCC[C@H]2C(N)=O)sc1-c1ccnc(C(C)(C)C(F)(F)F)c1` returned a neurite formation score of 5.21.

For `Nc1nc(Nc2ccc(S(N)(=O)=O)cc2)nn1C(=O)c1c(F)cccc1F`, the neurite formation score was 5.58.

Turning to `O=C1NC(=O)/C(=C/c2cccc(C(F)(F)F)c2)S1`, the neurite formation score amounted to 4.92. Molecule `O=C(c1cccc(Cl)c1F)N1CCN(Cc2cccc(Nc3nccs3)n2)CC1` displayed a neurite formation score of 1.42.

Molecule `Cc1ccc(NC(=O)c2ccc(CN3CCN(C)CC3)cc2)cc1Nc1nccc(-c2cccnc2)n1` [Imatinib Mesylate (STI571)] showed a neurite formation score of 4.71. For `O=C1c2ccc(Nc3ccc(F)cc3F)cc2CCc2ccc(OC[C@H](O)CO)cc21` [Skepinone-L] the value was 5.25; for `CCNC(=O)Nc1ccc(-c2nc3c(c(N4CCOC[C@@H]4C)n2)CCN(C2COC2)C3)cc1`, 3.71; for `Cc1cc([C@@H](C)Nc2ccccc2C(=O)O)c2nc(N3CCOCC3)cc(=O)n2c1`, 4.54. For `CC(C)(C)c1ccc(S(=O)(=O)/C=C/C#N)cc1` the value was 4.75; for `O=C(c1ccc(/C=C/c2n[nH]c3ccccc23)cc1)N1CCNCC1`, 1.92; for `CN(C)C/C=C/C(=O)Nc1cc2c(Nc3ccc(F)c(Cl)c3)ncnc2cc1O[C@H]1CCOC1` [Afatinib (BIBW2992)], 4.54. Molecule `CS(=O)(=O)c1cccc(CNc2nc(Nc3ccc4c(c3)CCC(=O)N4)ncc2C(F)(F)F)c1` registered a neurite formation score of 5.09. In turn, `Cc1cc(Nc2nc(N[C@@H](C)c3ncc(F)cn3)ncc2Cl)[nH]n1` returned a neurite formation score of 3.09. For `O=S(=O)(NCCNC/C=C/c1ccc(Br)cc1)c1cccc2cnccc12` the value was 4.75; for `O=C(Nc1cccc(Nc2ncc(Br)c(NCCc3cnc[nH]3)n2)c1)N1CCCC1`, 4.71. As for `CC(C)[C@H](CO)Nc1nc(Nc2cccc(Cl)c2)c2ncn(C(C)C)c2n1` [Purvalanol A], the neurite formation score stood at 5.08.

Take `CCOc1cc2ncc(C#N)c(Nc3ccc(OCc4ccccn4)c(Cl)c3)c2cc1NC(=O)/C=C/CN(C)C` [Neratinib (HKI-272)]: the neurite formation score worked out at 5.09. For `CN(C)c1nc2c(Br)c(Br)c(Br)c(Br)c2[nH]1` the value was 5.25; for `O=C(Nc1ccc(CN2CCOCC2)cc1)c1ccc(-c2cccc(Cl)c2)o1`, 5.54.

For the molecule `Cc1ccc(C(=O)Nc2cccc(C(F)(F)F)c2)cc1Nc1nc(-c2cccnc2)nc2c1cnn2C`, the neurite formation score worked out at 4.25. For `Cn1cc(-c2ccc3ncc(Cc4ccc5ncccc5c4)n3n2)cn1`, the neurite formation score is 4.92. Turning to `O=C(Nc1c[nH]nc1-c1nc2ccc(CN3CCOCC3)cc2[nH]1)NC1CC1`, the neurite formation score came to 5.92. On to `CC(=O)c1c(C)c2cnc(Nc3ccc(N4CCNCC4)cn3)nc2n(C2CCCC2)c1=O`, for which the neurite formation score is 4.88 and 4.54. For `Nc1nccc(Oc2ccc(NC(=O)c3c[nH]cc(-c4ccc(F)cc4)c3=O)cc2F)c1Cl` the value was 4.92; for `CCN(CC)CCCCNc1ncc2cc(-c3cc(OC)cc(OC)c3)c(NC(=O)NC(C)(C)C)nc2n1`, 5.21; for `CNC(=O)c1c(F)cccc1Nc1nc(Nc2cc3c(cc2OC)CCN3C(=O)CN(C)C)nc2[nH]ccc12`, 4.58. For `Nc1ccc(C(=O)Nc2cccc(-c3nc(N4CCOCC4)c4oc5ncccc5c4n3)c2)cn1` the value was 4.42; for `Nc1nc(NCCNc2ncc(-n3ccnc3)c(-c3ccc(Cl)cc3Cl)n2)ccc1[N+](=O)[O-]`, 4.92; for `Cc1c(NC(=O)OC[C@@H]2COCCN2)cn2ncnc(Nc3ccc4c(cnn4Cc4cccc(F)c4)c3)c12`, 3.71. As for `Nc1nc(N)c(N=O)c(OCC2CCCCC2)n1`, the neurite formation score came to 4.71. For `OCCn1cc(-c2cnc3nnn(Cc4ccc5ncccc5c4)c3n2)cn1` the value was 3.25.

For `CC(C)(C)c1cnc(CSc2cnc(NC(=O)C3CCNCC3)s2)o1`, the neurite formation score stood at 4.38.

The molecule `Cc1ccc(NC(=O)c2cccc(N(C)C)c2)cc1NC(=O)c1ccc(O)cc1` gave a neurite formation score of 4.58. For `COc1cc(-c2cc(-c3cccc(O)c3)cnc2N)cc(OC)c1OC` the value was 4.08; for `CCCS(=O)(=O)Nc1ccc(F)c(C(=O)c2c[nH]c3ncc(Cl)cc23)c1F`, 4.38; for `COc1ncc(-c2ccc3nccc(-c4ccnnc4)c3c2)cc1NS(=O)(=O)c1ccc(F)cc1F`, 4.92. For `CS(=O)(=O)N1CCN(Cc2cc3nc(-c4cccc5[nH]ncc45)nc(N4CCOCC4)c3s2)CC1` the value was 5.21.

Source of the values: the supplement of paper PMC8047044.
